# Results: article PMC7862700, “An all-to-all approach to the identification of sequence-specific readers for epigenetic DNA modifications on cytosine”
# Tests used:
# Experiment in all cases: DAPPL (digital affinity profiling via proximity ligation, sequencing); 10 mM Tris-HCl pH 7.5, 50 mM NaCl, 1 mM DTT, 4% glycerol, room temperature, 30 min; GST-TFs on glutathione beads, 16-mer random dsDNA library, 0.1% formaldehyde crosslink after washing; high values mean tight binding
# [1] = biological target: T1, FLI1 (Homo sapiens, UniProt Q01543 1-452); conditions: protein: recombinant; tags: N-terminal GST; dsDNA, one strand shown
# T1 sequence: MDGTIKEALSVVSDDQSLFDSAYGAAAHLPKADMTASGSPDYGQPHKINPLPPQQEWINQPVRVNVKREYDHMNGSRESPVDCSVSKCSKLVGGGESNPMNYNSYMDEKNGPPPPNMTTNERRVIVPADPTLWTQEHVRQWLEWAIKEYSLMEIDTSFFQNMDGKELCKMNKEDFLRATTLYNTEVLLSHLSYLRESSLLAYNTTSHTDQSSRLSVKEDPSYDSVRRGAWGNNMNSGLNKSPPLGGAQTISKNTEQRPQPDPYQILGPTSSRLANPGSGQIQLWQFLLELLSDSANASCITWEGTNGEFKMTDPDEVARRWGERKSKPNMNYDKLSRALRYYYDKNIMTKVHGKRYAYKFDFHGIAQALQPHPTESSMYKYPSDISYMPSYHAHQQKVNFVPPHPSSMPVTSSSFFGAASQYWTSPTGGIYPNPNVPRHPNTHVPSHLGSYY
# Outline: (§1)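 Human transcription factors carrying a GST fusion were produced in yeast, bound to glutathione beads, tagged with DNA barcodes and pooled together with a tag-only sample. Each pool was held with 200 nmole of a random double-stranded 16-mer DNA library in Tris/NaCl/DTT/glycerol buffer for 30 min at room temperature, then washed, crosslinked in 0.1% formaldehyde, proximity-ligated with BsaI/T4 ligase (1 h, 37 °C), PCR-amplified and sequenced on an Illumina NextSeq500. Binding signal is the read frequency of each hexamer for a given factor divided by its frequency in the tag-only sample.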
# [2] = biological target: T2, ELK1 (Homo sapiens, UniProt P19419 1-428); conditions: protein: recombinant; tags: N-terminal GST; dsDNA, one strand shown
# T2 sequence: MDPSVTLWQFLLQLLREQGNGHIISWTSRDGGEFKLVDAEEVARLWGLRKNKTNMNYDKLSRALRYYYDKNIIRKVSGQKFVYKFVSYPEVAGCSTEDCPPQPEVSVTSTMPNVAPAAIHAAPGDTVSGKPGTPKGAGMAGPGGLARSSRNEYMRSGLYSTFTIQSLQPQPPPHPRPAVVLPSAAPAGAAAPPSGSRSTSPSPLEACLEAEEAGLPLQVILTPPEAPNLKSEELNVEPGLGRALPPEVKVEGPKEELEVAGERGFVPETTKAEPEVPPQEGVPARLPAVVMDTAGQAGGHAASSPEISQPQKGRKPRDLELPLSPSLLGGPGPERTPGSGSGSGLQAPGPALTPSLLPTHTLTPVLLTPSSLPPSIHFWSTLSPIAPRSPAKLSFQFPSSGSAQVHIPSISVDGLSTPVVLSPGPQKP
# Outline: as §1
# [3] = biological target: T3, GABPA (Homo sapiens, UniProt Q06546 1-454); conditions: protein: recombinant; tags: N-terminal GST; dsDNA, one strand shown
# T3 sequence: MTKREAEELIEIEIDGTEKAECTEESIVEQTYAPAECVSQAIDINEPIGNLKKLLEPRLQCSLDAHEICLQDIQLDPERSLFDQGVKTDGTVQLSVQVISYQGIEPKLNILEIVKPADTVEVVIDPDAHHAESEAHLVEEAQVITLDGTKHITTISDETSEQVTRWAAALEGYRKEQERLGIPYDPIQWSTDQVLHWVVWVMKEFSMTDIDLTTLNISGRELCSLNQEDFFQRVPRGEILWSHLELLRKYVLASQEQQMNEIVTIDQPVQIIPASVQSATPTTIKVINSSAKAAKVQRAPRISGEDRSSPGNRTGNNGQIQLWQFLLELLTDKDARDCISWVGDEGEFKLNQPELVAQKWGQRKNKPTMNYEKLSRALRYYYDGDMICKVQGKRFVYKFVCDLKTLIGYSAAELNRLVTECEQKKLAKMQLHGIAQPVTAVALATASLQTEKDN
# Outline: as §1
# [4] = biological target: T4, ERG (Homo sapiens, UniProt P11308 1-479); conditions: protein: recombinant; tags: N-terminal GST; dsDNA, one strand shown
# T4 sequence: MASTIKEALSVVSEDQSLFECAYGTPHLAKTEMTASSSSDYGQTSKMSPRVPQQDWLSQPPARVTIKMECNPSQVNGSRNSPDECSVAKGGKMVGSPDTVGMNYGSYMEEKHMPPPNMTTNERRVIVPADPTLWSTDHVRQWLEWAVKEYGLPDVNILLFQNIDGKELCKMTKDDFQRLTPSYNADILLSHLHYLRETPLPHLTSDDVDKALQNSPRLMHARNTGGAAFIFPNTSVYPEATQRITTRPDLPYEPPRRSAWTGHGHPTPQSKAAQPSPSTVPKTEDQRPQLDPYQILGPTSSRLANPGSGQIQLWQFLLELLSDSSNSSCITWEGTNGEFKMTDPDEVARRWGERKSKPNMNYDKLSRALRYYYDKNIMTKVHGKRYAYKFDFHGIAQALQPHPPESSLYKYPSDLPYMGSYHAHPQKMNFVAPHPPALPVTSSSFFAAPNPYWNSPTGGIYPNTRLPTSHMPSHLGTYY
# Outline: as §1
# [5] = biological target: ELF1 (Homo sapiens, UniProt P32519 1-619); conditions: protein: recombinant; tags: N-terminal GST; dsDNA, one strand shown
# ELF1, sequence (P32519 whole entry): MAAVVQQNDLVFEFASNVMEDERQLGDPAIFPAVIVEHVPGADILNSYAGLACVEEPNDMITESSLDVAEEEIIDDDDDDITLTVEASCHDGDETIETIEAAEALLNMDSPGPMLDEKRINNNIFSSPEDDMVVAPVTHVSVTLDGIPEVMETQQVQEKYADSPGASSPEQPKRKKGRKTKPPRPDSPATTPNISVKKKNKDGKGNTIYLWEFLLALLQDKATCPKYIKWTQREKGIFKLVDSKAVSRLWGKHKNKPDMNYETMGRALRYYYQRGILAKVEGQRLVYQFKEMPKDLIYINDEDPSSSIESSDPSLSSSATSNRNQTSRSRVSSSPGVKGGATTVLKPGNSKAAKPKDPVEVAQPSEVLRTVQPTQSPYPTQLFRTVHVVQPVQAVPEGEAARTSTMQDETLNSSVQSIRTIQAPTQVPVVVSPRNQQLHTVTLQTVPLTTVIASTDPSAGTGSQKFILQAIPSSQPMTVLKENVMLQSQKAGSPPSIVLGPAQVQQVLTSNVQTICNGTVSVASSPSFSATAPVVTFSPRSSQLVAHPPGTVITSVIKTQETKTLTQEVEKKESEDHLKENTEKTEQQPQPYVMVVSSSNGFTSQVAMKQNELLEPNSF
# Outline: as §1
# [6] = biological target: T5, EHF (Homo sapiens, UniProt Q9NZC4 1-300); conditions: protein: recombinant; tags: N-terminal GST; dsDNA, one strand shown
# T5 sequence: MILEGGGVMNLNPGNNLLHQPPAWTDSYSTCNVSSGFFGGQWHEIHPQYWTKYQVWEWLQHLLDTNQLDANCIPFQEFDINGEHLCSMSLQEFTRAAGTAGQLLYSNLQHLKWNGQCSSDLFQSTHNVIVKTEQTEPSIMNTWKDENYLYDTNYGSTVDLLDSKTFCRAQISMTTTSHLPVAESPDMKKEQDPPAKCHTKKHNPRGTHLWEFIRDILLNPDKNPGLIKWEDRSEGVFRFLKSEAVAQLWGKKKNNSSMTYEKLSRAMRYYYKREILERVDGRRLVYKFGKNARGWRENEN
# Outline: as §1
# [7] = biological target: SPI1 (Homo sapiens, UniProt P17947 1-270); conditions: protein: recombinant; tags: N-terminal GST; dsDNA, one strand shown
# Outline: as §1
# [8] = biological target: SPIB (Homo sapiens, UniProt Q01892 1-262); conditions: protein: recombinant; tags: N-terminal GST; dsDNA, one strand shown
# SPIB, sequence (Q01892 whole entry): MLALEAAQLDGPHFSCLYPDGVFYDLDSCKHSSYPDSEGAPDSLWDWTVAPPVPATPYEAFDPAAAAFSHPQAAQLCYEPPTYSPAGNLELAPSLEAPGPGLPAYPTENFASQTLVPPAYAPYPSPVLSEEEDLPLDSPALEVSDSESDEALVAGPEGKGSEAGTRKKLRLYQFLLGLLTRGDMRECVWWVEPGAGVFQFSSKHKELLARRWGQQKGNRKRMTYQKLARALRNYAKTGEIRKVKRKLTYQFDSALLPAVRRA
# Outline: as §1
# [9] = biological target: T6, ELK3 (Homo sapiens, UniProt P41970 1-407); conditions: protein: recombinant; tags: N-terminal GST; dsDNA, one strand shown
# T6 sequence: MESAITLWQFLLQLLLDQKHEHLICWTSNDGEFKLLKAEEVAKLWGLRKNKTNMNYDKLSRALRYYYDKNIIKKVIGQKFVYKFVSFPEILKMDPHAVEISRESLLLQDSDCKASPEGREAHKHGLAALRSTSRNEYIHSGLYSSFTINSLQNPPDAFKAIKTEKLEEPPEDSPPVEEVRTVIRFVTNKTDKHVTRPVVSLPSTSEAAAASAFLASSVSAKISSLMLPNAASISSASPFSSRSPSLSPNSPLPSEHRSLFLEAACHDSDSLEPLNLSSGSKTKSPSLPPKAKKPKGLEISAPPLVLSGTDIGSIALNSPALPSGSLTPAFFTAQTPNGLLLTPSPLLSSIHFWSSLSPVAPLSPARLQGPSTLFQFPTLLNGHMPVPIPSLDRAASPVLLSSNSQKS
# Outline: as §1
# [10] = biological target: T7, FEV (Homo sapiens, UniProt Q99581 1-238); conditions: protein: recombinant; tags: N-terminal GST; dsDNA, one strand shown
# T7 sequence: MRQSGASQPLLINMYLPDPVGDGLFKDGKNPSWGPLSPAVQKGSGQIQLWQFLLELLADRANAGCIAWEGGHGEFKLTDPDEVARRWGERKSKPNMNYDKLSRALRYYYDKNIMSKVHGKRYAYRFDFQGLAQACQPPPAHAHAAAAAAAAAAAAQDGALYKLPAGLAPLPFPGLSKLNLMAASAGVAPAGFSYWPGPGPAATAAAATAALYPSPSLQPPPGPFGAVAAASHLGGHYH
# Outline: as §1
# [11] = biological target: ETV5 (Homo sapiens, UniProt P41161 1-510); conditions: protein: recombinant; tags: N-terminal GST; dsDNA, one strand shown
# ETV5, sequence (P41161 whole entry): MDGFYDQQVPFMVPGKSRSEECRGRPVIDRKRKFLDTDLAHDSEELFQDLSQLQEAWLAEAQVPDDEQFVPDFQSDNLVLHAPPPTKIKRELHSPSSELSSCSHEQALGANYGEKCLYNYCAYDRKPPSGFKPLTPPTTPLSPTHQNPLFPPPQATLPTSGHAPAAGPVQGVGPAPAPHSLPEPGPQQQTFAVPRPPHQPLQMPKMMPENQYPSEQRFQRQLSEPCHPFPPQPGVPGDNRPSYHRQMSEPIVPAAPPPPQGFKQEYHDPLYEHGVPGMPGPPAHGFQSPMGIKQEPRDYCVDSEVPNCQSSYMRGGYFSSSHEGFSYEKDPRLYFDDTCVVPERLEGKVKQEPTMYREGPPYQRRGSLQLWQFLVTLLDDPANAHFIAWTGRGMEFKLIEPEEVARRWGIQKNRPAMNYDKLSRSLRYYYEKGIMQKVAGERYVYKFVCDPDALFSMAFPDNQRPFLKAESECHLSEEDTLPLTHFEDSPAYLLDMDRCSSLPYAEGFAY
# Outline: as §1
# [12] = biological target: HSF1 (Homo sapiens, UniProt Q00613 1-529); conditions: protein: recombinant; tags: N-terminal GST; chain copies: 3; dsDNA, one strand shown
# HSF1, sequence (Q00613 whole entry): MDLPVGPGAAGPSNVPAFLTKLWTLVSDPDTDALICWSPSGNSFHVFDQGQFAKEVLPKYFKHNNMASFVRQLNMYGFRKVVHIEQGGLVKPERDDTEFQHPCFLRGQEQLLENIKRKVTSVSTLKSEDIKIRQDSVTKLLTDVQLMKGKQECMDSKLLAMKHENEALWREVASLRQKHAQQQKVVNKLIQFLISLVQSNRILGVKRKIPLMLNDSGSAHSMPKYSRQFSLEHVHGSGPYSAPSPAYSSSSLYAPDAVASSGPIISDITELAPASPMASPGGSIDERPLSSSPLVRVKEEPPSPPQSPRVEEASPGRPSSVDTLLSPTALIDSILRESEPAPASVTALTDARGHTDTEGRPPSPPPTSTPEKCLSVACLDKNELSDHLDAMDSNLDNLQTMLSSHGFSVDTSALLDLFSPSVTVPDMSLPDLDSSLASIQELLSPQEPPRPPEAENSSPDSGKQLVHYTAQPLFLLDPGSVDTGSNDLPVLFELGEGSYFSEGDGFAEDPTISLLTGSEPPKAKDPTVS
# Outline: as §1
# [13] = biological target: T8, SPIC (Homo sapiens, UniProt Q8N5J4 1-248); conditions: protein: recombinant; tags: N-terminal GST; dsDNA, one strand shown
# T8 sequence: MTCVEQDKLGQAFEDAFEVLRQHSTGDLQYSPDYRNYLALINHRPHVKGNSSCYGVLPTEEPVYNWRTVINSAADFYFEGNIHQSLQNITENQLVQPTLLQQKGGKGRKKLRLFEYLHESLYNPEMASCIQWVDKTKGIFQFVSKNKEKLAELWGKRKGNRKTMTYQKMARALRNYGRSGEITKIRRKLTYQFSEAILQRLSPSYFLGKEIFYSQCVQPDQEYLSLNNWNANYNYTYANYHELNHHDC
# Outline: as §1
# [14] = biological target: ELF4 (Homo sapiens, UniProt Q99607 1-663); conditions: protein: recombinant; tags: N-terminal GST; dsDNA, one strand shown
# ELF4, sequence (Q99607 whole entry): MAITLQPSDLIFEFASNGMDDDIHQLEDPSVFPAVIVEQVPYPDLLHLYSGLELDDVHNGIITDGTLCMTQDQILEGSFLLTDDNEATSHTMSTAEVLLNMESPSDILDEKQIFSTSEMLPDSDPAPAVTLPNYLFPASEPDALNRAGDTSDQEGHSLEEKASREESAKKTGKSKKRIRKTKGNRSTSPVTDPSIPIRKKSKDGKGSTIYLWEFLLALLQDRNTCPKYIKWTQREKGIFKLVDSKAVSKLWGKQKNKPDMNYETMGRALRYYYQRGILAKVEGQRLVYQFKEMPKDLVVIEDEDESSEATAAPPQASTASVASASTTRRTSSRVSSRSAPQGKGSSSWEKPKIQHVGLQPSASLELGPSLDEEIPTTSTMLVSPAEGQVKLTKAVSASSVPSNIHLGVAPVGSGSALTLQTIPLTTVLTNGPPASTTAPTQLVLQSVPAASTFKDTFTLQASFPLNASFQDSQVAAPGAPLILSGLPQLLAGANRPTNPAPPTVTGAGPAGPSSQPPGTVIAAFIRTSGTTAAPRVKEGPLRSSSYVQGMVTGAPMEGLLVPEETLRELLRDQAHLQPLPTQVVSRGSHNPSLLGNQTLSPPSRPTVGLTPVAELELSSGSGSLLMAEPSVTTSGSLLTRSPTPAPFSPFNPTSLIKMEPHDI
# Outline: as §1
# [15] = biological target: T9, ELK4 (Homo sapiens, UniProt P28324-2 1-405); conditions: protein: recombinant; tags: N-terminal GST; dsDNA, one strand shown
# T9 sequence: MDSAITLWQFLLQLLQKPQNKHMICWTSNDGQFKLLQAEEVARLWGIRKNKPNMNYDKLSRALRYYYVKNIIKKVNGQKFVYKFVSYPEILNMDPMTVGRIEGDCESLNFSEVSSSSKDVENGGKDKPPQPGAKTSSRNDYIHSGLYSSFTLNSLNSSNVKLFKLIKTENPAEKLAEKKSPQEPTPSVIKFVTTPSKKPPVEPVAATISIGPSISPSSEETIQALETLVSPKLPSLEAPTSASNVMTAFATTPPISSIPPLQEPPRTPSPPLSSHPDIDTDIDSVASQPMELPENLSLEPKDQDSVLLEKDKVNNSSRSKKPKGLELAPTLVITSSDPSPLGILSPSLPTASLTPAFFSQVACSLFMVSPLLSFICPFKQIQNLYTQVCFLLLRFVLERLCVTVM
# Outline: as §1
# [16] = biological target: T10, ETV2 (Homo sapiens, UniProt O00321 1-342); conditions: protein: recombinant; tags: N-terminal GST; dsDNA, one strand shown
# T10 sequence: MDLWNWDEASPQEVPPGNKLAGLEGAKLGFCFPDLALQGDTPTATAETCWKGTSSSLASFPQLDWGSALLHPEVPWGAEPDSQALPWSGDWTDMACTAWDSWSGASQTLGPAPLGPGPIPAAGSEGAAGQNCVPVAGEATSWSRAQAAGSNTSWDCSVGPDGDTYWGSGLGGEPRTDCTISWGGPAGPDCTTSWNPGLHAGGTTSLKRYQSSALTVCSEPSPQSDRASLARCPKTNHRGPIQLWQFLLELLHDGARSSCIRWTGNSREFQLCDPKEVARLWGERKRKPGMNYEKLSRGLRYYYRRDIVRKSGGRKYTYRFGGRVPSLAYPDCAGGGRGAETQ
# Outline: as §1
# [17] = biological target: CRX (Homo sapiens, UniProt O43186 1-299); conditions: protein: recombinant; tags: N-terminal GST; dsDNA, one strand shown
# CRX, sequence (O43186 whole entry): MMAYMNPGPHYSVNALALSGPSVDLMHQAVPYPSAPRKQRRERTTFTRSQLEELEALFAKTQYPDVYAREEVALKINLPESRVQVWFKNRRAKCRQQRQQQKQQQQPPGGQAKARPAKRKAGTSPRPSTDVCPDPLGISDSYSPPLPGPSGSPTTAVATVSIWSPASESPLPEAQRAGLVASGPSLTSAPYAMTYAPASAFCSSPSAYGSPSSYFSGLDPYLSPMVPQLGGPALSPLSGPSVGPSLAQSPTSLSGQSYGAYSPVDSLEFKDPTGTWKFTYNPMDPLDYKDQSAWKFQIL
# Outline: as §1
# [18] = biological target: ETV1 (Homo sapiens, UniProt P50549 1-477); conditions: protein: recombinant; tags: N-terminal GST; dsDNA, one strand shown
# ETV1, sequence (P50549 whole entry): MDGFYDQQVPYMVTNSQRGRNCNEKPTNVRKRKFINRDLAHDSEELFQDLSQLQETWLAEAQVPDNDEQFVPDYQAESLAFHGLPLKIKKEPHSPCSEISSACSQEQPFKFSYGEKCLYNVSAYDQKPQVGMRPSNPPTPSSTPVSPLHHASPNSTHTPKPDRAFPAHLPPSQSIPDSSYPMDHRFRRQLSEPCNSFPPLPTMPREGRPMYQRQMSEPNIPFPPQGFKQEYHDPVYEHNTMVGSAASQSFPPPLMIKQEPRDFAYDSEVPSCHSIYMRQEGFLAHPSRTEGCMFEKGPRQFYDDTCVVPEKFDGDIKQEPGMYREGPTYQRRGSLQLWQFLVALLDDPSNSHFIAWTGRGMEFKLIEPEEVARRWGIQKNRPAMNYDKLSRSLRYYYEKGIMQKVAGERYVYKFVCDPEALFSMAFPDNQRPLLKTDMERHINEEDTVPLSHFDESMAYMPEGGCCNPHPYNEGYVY
# Outline: as §1
sequence,measurement,setting,value
GTCTAA,binding signal,[1],"1.05 fold enrichment (6-mer frequency, TF over GST control)"
same,binding signal,[2],"1.03 fold enrichment (6-mer frequency, TF over GST control)"
same,binding signal,[3],"1.14 fold enrichment (6-mer frequency, TF over GST control)"
same,binding signal,[4],"1.09 fold enrichment (6-mer frequency, TF over GST control)"
same,binding signal,[5],"1.09 fold enrichment (6-mer frequency, TF over GST control)"
same,binding signal,[6],"1.02 fold enrichment (6-mer frequency, TF over GST control)"
same,binding signal,[7],"1.08 fold enrichment (6-mer frequency, TF over GST control)"
same,binding signal,[8],"1.09 fold enrichment (6-mer frequency, TF over GST control)"
same,binding signal,[9],"1.12 fold enrichment (6-mer frequency, TF over GST control)"
same,binding signal,[10],"1.03 fold enrichment (6-mer frequency, TF over GST control)"
same,binding signal,[11],"1.01 fold enrichment (6-mer frequency, TF over GST control)"
same,binding signal,[12],"1.03 fold enrichment (6-mer frequency, TF over GST control)"
same,binding signal,[13],"1.11 fold enrichment (6-mer frequency, TF over GST control)"
same,binding signal,[14],"1.13 fold enrichment (6-mer frequency, TF over GST control)"
same,binding signal,[15],"1.14 fold enrichment (6-mer frequency, TF over GST control)"
same,binding signal,[16],"1.06 fold enrichment (6-mer frequency, TF over GST control)"
same,binding signal,[17],"1.33 fold enrichment (6-mer frequency, TF over GST control)"
same,binding signal,[18],"1.11 fold enrichment (6-mer frequency, TF over GST control)"
